Data from PubChem BioAssay.
Active and inactive are the calls of the source.

What was measured:
[1] = small molecules captured by biotinylated probe aFSTL3 – biochemical, small-molecule microarray, fluorescence 635/667, stem cell growth factor project, primary screen (AID 1064); conditions: higher = more signal;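 further: measures binding of the biotinylated anti-FSTL3 antibody to printed compounds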
[2] = binders from COS7 lysate, DM2A8 probe, primary screen, torsin A project, cell lysate, small-molecule microarray, fluorescence 635/667 (AID 1065); conditions: higher = more signal, COS7 lysate expressing mutant human TOR1A
[3] = small molecules captured by biotinylated probe aFGF2 – biochemical, small-molecule microarray, fluorescence 635/667, stem cell growth factor project, primary screen (AID 1067); conditions: higher = more signal;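 further: measures binding of biotinylated aFGF2 protein to printed compounds on slides; z-score merges feature fluorescence and signal-to-noise across triplicate slides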
[4] = small molecules captured by biotinylated probe aFGF10 – biochemical, small-molecule microarray, fluorescence 635/667, stem cell growth factor project, primary screen (AID 1071); conditions: higher = more signal;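 further: score merges 667 nm spot intensity and signal to noise from triplicate slides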
[5] = target: Neurogenic locus notch homolog protein 2 (Homo sapiens) (UniProt Q04721); test: small molecules binding Notch2 protein – biochemical, small-molecule microarray, 635 nm fluorescence, stem cell growth factors, primary screen (AID 1073); conditions: higher = more signal
[6] = target: Pro-neuregulin-1, membrane-bound isoform (Homo sapiens) (UniProt Q02297); test: small molecules binding neuregulin-1 protein – biochemical, small-molecule microarray, fluorescence 635/667, psychiatric disease protein project, primary screen (AID 1075); conditions: NRG1 binding, 635 nm fluorescence, higher = more signal;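 further: score combines 667 nm spot fluorescence with signal to noise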
[7] = system: Neuregulin-1 EGF-like domain; test: small molecules binding NRG1 EGF domain – biochemical, small-molecule microarray, 635 nm fluorescence, primary screen (AID 1081); conditions: higher = more signal;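 further: binding of the protein to compounds printed on small-molecule microarray slides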
[8] = FRG1 expression reporter modulators in myotubes – cell-based, C2C12 myotubes, firefly/Renilla luciferase, luminescence, FRG1 inhibition for FSHD, primary screen (AID 1084); conditions: FRG1 promoter luciferase, higher = more signal, called active from +8 up or from −8 down
[9] = small molecules captured by biotinylated probe aFST – biochemical, small-molecule microarray, fluorescence 635/667, stem cell growth factor project, primary screen (AID 1086); conditions: higher = more signal;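 further: score merges 667 nm fluorescence with signal-to-noise of each printed compound spot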
[10] = binders of probe aHhip on microarray, primary screen, stem cell growth factor project, biochemical, small-molecule microarray, fluorescence 635/667 (AID 1087); conditions: higher = more signal;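 further: score merges spot fluorescence at 667nm with spot signal to noise ratio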
[11] = system: PRMT1 (protein arginine N-methyltransferase 1); test: small molecules binding arginine methyltransferase PRMT1 – biochemical, small-molecule microarray, 635 nm fluorescence, primary screen (AID 1088); conditions: higher = more signal;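 further: binding of Prmt1 protein to compounds spotted on small-molecule microarray slides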
[12] = growth effects on S. cerevisiae YJM789 – YJM789 clinical isolate, OD600, 24 h, basal, primary screen (AID 1089); conditions: higher = more signal, called active from +8 up or from −8 down;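 further: growth of clinical yeast isolate S. cerevisiae YJM 789 seeded 1000 cells per well; test concentration not given here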
[13] = S. pombe growth modifiers, basal conditions – strain 972, OD600, 24 h, no modulator, primary screen (AID 1090);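 further: basal condition with compound alone and no growth modifier present; test concentration not given here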; conditions: S. pombe 972 growth, higher = more signal, called active from +8 up or from −8 down
[14] = budding yeast growth modifiers under rapamycin – strain BY4716, OD600, 96 h, primary screen (AID 1091); further: test concentration not given here; conditions: S. cerevisiae BY4716 + rapamycin, higher = more signal, called active from +8 up or from −8 down
[15] = target: Torsin-1A-interacting protein 2 (Homo sapiens) (UniProt Q8NFQ8); test: small molecules binding lysate-expressed LULL1 – cell lysate, human LULL1 lysate, 635/667 nm fluorescence, primary screen (AID 1092); conditions: small-molecule microarray, hLULL1 lysate binding, 635 nm fluorescence; higher = more signal;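 further: probe is lysate of COS7 cells overexpressing human LULL1; score merges per-feature 667 nm fluorescence with signal-to-noise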
[16] = optical density change of DRC41 E. coli – strain DRC41, OD650, 24 h, E. coli filamentation project, primary screen (AID 1093);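 further: MC1000 strain lacking acrAB efflux and sulA so SOS filamentation is blocked; test concentration not given here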; conditions: E. coli DRC41 growth, higher = more signal, called active from +8 up or from −8 down
[17] = probe aLefty2 binding to arrayed compounds – biochemical, biotinylated probe, 635/667 nm fluorescence, primary screen (AID 1094); conditions: small-molecule microarray, higher = more signal;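 further: score merges spot fluorescence near 667 nm with spot signal-to-noise ratio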
[18] = system: Noggin (protein binding on small-molecule microarray); test: small molecules binding Noggin protein – biochemical, 635/667 nm fluorescence, primary screen (AID 1095); conditions: 635 nm fluorescence, higher = more signal;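 further: score merges 667 nm feature fluorescence with signal to noise over triplicate slides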
[19] = target: Neurogenic locus notch homolog protein 3 (Homo sapiens) (UniProt Q9UM47); test: small molecules binding NOTCH3 protein – biochemical, 635/667 nm fluorescence, primary screen (AID 1096); conditions: small-molecule microarray, 635 nm fluorescence, higher = more signal
[20] = probe aEGFR binding to arrayed compounds – biochemical, biotinylated probe, 635/667 nm fluorescence, primary screen (AID 1097); conditions: small-molecule microarray, higher = more signal;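 further: probe is a biotinylated anti-EGFR antibody binding compounds printed on slides; score combines fluorescence near 667 nm and signal to noise of each spot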

Sequence of Neurogenic locus notch homolog protein 2 (Homo sapiens) (Q04721 whole entry, looked up, canonical isoform): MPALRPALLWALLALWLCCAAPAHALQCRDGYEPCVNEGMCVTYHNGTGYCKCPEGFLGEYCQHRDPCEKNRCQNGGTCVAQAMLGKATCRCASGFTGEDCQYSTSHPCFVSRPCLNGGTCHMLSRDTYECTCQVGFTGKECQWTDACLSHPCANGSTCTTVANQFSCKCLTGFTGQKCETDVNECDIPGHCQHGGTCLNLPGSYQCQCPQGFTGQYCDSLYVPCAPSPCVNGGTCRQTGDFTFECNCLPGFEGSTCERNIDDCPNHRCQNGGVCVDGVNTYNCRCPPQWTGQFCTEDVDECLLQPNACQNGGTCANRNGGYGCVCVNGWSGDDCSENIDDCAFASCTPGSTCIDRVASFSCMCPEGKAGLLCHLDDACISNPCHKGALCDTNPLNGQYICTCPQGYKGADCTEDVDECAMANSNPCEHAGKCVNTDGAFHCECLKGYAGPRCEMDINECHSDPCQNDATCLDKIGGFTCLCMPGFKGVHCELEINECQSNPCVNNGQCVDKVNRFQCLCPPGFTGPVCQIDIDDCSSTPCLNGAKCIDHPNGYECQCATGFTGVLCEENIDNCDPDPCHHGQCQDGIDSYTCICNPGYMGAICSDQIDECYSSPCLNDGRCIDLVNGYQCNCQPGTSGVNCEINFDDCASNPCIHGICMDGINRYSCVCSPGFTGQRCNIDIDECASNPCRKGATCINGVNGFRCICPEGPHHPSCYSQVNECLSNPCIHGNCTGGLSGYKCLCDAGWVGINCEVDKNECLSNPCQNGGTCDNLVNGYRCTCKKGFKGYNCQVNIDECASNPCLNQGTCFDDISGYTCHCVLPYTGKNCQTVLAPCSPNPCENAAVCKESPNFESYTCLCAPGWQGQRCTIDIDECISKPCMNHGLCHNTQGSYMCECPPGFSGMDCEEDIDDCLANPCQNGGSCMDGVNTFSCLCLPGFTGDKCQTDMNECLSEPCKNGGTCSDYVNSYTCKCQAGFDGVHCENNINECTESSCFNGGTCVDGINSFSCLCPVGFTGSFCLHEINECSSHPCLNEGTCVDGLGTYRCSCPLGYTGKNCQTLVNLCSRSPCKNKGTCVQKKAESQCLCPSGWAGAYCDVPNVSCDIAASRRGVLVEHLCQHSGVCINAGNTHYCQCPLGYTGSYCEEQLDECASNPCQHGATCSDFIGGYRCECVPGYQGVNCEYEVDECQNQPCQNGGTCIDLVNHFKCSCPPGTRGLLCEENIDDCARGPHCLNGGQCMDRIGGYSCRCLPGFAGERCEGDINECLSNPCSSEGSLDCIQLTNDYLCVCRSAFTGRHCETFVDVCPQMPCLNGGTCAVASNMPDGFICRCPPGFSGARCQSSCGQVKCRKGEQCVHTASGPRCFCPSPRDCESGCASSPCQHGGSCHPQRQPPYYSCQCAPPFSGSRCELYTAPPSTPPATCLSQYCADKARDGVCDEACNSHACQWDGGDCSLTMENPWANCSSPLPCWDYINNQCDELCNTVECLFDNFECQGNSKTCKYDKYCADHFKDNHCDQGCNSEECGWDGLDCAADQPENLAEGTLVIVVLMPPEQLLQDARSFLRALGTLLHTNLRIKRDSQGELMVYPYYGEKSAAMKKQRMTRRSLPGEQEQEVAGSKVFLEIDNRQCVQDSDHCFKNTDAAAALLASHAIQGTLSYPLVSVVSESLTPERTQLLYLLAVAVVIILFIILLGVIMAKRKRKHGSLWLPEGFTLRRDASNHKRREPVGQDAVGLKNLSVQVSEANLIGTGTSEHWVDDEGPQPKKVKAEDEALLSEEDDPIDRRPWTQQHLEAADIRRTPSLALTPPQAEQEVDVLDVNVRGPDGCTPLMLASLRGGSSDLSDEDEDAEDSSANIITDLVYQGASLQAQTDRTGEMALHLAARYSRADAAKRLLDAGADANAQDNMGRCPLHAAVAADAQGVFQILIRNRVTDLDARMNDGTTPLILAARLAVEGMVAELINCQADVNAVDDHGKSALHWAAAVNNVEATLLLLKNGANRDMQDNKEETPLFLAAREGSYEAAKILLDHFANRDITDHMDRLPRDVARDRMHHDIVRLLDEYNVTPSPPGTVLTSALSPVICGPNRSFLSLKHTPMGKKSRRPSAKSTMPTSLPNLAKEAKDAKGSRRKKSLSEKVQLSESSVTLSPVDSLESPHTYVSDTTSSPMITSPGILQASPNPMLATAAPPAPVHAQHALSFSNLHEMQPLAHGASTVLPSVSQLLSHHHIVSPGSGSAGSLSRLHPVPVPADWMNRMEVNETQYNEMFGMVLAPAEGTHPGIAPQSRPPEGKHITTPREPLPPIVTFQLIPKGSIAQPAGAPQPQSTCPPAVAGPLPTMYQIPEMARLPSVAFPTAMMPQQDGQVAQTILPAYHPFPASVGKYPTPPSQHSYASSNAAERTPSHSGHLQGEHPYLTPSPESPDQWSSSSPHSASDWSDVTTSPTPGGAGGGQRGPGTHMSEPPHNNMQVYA
Sequence of Pro-neuregulin-1, membrane-bound isoform (Homo sapiens) (Q02297 whole entry, looked up, the tested form may be a part, canonical isoform): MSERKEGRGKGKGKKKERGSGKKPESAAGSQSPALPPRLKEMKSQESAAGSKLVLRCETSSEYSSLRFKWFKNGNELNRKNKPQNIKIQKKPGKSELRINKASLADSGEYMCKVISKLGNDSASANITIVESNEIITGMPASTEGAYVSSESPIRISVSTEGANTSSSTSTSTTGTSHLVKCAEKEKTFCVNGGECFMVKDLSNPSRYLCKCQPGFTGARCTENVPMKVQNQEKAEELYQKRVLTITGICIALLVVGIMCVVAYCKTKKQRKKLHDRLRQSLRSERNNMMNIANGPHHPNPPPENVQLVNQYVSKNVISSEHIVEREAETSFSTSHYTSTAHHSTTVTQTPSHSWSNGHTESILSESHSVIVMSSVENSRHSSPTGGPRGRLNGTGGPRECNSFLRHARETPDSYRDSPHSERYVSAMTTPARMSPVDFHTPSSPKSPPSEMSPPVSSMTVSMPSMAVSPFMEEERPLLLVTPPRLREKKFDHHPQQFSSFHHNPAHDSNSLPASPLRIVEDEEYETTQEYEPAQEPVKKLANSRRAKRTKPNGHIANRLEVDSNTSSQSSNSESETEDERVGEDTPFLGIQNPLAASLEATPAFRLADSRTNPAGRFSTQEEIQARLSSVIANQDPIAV
Sequence of Torsin-1A-interacting protein 2 (Homo sapiens) (Q8NFQ8 whole entry, looked up): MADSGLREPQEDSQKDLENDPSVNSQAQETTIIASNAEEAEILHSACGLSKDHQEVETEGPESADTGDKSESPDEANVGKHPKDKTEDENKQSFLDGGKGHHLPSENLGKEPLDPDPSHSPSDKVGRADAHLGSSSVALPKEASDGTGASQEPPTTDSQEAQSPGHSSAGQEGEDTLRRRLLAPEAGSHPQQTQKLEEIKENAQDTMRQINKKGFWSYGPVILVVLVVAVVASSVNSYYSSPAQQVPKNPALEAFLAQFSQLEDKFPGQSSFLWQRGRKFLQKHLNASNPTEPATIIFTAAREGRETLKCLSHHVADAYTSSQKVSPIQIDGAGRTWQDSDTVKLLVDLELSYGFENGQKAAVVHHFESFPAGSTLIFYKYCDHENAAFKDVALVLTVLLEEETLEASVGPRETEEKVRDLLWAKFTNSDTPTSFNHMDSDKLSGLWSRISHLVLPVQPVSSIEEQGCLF

CO[C@H]1COC(=O)CCC[C@H](C)[C@@H](OC)COC(=O)CC=C[C@@H]1C
composite z-score [1]: -0.673
composite z-score [2]: 0.929
composite z-score [3]: -0.122
composite z-score [4]: 0.227
composite z-score [5]: 0.0458
composite z-score [6]: -0.21
composite z-score [7]: -0.179
z-score [8]: -0.0314 (inactive)
composite z-score [9]: -0.106
composite z-score [10]: -0.0237
composite z-score [11]: 0.411
z-score [12]: 0.0303 (inactive)
z-score [13]: 0.197 (inactive)
z-score [14]: -1.08 (inactive)
composite z-score [15]: -0.355
z-score [16]: 0.556 (inactive)
composite z-score [17]: -0.0448
composite z-score [18]: 0.409
composite z-score [19]: 0.0682
composite z-score [20]: -0.0405

C#CCCCON=C1C[C@@H](O)[C@@H](O)[C@@H]2[C@@H]3C(=O)N(C[C@@H]4CCCO4)C(=O)[C@@H]3CC[C@H]12
composite z-score [1]: -0.444
composite z-score [2]: 0.368
composite z-score [3]: -0.168
composite z-score [4]: 0.188
composite z-score [5]: 0.53
composite z-score [6]: 0.43
composite z-score [7]: 0.475
z-score [8]: 0.164 (inactive)
composite z-score [9]: 0.0653
composite z-score [10]: -0.353
composite z-score [11]: 0.81
z-score [12]: 0.426 (inactive)
z-score [13]: 0.775 (inactive)
z-score [14]: 0.749 (inactive)
composite z-score [15]: 1.22
z-score [16]: 0.397 (inactive)
composite z-score [17]: -0.134
composite z-score [18]: 0.463
composite z-score [19]: 0.607
composite z-score [20]: -0.0828

CC(CCC(=O)OC[C@H]1O[C@H](C#Cc2ccccc2)C=C[C@@H]1Oc1ccc(C)cc1)=NOC(C)CN1CCCCc2nc(C)c(C)cc21 (stereo not given in full)
composite z-score [1]: -0.172
composite z-score [2]: -0.116
composite z-score [3]: -0.211
composite z-score [4]: -0.12
composite z-score [5]: -0.565
composite z-score [6]: 0.904
composite z-score [7]: -0.491
z-score [8]: 0.49 (inactive)
composite z-score [9]: -0.697
composite z-score [10]: -0.143
composite z-score [11]: 0.479
z-score [12]: -0.167 (inactive)
z-score [13]: -0.324 (inactive)
z-score [14]: -0.773 (inactive)
composite z-score [15]: 0.238
z-score [16]: 0.136 (inactive)
composite z-score [17]: -0.0454
composite z-score [18]: -0.0193
composite z-score [19]: -0.171
composite z-score [20]: -0.18

COC(=O)[C@H](C)NC(=O)CCC1CC(OC(=O)NCc2cccc3ccccc23)CC2(CCCC(COC(=O)NCc3ccccc3)O2)O1 (stereo not given in full)
composite z-score [1]: -0.425
composite z-score [2]: -0.261
composite z-score [3]: 0.026
composite z-score [4]: 0.329
composite z-score [5]: 1.39
composite z-score [6]: 0.853
composite z-score [7]: 0.78
z-score [8]: 2.13 (inactive)
composite z-score [9]: 0.2
composite z-score [10]: -0.374
composite z-score [11]: 1.29
z-score [12]: -0.68 (inactive)
z-score [13]: 0.507 (inactive)
z-score [14]: -0.936 (inactive)
composite z-score [15]: 1.97
z-score [16]: -0.351 (inactive)
composite z-score [17]: -0.0638
composite z-score [18]: 0.478
composite z-score [19]: 1.09
composite z-score [20]: 0.12

COc1cccc([C@H](O)Cn2cc(-c3ccc(CON=C(C)C)cc3)nn2)c1
composite z-score [1]: -0.131
composite z-score [2]: 0.173
composite z-score [3]: -0.0138
composite z-score [4]: 0.0967
composite z-score [5]: -0.193
composite z-score [6]: -0.486
composite z-score [7]: 0.0451
z-score [8]: -0.291 (inactive)
composite z-score [9]: 0.0775
composite z-score [10]: -0.185
composite z-score [11]: 0.0112
z-score [12]: -0.733 (inactive)
z-score [13]: 0.16 (inactive)
z-score [14]: -0.625 (inactive)
composite z-score [15]: -0.441
z-score [16]: 1.2 (inactive)
composite z-score [17]: -0.0561
composite z-score [18]: -0.197
composite z-score [19]: -1.27
composite z-score [20]: 0.0709
